Results from the supplement of paper PMC11732987, “Enantioselective OTUD7B fragment discovery through chemoproteomics screening and high-throughput optimisation” (Communications Chemistry, 2025).
Values without a mark were called inactive.

Key:
Test in all cases: log2 ratio of Biotin-Ahx-Ub-VS probe labelling (fragment/DMSO); higher = less target engagement (more negative = stronger competition), active = hit call of the paper (q ≤ 0.05, log2 ratio ≤ -1)
Conditions in all cases: compound concentration: 200 uM; treatment time: 3 h
ALG13 = molecular target: T1, ALG13 (UniProt Q9NP73)
T1 sequence (whole entry): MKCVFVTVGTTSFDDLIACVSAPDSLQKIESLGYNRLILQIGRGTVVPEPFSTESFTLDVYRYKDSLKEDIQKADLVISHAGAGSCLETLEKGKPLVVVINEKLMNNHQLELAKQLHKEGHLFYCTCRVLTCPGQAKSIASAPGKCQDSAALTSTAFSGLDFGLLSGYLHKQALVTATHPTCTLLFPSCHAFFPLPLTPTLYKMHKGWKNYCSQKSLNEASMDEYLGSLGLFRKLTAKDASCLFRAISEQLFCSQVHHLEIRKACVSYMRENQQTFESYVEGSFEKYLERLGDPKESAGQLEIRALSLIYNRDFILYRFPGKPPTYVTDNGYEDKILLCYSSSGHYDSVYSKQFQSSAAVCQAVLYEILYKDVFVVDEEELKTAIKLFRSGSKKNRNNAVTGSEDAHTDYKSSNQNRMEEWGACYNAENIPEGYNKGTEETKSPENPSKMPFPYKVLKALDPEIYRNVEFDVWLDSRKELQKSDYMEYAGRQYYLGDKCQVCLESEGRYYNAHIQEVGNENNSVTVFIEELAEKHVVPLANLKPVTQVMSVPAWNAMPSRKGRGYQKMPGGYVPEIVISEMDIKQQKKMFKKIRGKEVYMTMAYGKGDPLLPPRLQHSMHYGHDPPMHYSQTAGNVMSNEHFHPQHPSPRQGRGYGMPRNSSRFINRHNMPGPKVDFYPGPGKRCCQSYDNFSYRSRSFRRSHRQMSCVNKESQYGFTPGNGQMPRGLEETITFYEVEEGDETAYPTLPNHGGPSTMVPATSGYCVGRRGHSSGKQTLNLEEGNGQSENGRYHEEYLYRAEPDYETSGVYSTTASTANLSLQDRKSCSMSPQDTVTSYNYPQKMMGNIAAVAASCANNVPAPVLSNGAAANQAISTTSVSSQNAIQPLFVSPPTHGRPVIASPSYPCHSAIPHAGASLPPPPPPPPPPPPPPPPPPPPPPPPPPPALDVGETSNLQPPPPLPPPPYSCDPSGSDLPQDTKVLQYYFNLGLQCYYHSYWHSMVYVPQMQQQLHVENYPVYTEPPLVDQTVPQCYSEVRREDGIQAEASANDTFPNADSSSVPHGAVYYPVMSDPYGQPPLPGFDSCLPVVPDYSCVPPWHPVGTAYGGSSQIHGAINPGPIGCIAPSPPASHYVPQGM
Summary of the method: (§1)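 Labelling with Biotin-Ahx-Ub-VS (0.5 µM final, 1 h) followed a 3 h triplicate treatment of HEK293T lysate (495 µg per sample, Tris/CHAPS/IGEPAL buffer with protease inhibitors) with fragment at 200 µM or vehicle. Labelled DUBs were NeutrAvidin-enriched, digested with LysC and trypsin, and run by diaPASEF LC-MS/MS. The values, average log2 fragment/vehicle ratios by unpaired t-test, come from global-median-normalised Spectronaut label-free quantities. Proteins with ≥2 unique peptides were used.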

ATXN3 = ATXN3 (UniProt P54252)
Summary of the method: as §1

BAP1 = molecular target: T2, BAP1 (UniProt Q92560)
T2 sequence (whole entry): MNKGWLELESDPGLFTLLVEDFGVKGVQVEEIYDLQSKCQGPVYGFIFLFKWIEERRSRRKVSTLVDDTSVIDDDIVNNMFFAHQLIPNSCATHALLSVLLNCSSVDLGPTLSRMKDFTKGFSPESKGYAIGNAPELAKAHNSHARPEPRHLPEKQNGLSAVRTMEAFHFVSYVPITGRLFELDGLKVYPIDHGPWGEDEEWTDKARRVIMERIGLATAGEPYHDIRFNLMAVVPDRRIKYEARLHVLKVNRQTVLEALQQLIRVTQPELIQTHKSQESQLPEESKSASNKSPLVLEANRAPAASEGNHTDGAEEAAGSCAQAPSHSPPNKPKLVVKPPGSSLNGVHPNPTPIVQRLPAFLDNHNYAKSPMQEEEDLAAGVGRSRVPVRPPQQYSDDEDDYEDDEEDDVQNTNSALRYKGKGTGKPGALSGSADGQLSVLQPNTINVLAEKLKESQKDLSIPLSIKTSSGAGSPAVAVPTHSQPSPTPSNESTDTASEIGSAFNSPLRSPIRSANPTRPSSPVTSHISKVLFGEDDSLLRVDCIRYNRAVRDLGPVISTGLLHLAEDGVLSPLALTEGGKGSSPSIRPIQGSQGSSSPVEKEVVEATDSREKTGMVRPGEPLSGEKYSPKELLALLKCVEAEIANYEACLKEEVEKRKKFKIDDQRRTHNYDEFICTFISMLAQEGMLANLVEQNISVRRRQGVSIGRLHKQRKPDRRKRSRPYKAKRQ
Summary of the method: as §1

EIF3F = EIF3F (UniProt O00303)
Summary of the method: as §1

EIF3H = EIF3H (UniProt O15372)
Summary of the method: as §1

FAM105A = molecular target: T3, FAM105A (UniProt Q9NUU6)
T3 sequence (whole entry): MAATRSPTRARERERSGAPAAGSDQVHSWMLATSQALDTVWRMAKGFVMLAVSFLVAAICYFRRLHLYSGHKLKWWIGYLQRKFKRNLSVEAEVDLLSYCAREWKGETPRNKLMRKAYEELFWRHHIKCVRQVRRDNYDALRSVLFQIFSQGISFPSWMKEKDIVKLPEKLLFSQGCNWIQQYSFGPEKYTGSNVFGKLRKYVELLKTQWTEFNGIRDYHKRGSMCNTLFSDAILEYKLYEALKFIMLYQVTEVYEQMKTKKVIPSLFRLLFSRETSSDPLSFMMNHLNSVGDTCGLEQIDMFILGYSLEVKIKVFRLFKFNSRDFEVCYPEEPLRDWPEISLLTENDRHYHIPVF
Summary of the method: as §1

OTUB1 = OTUB1 (UniProt Q96FW1)
Summary of the method: as §1

OTUD4 = molecular target: T4, OTUD4 (UniProt Q01804)
T4 sequence (whole entry): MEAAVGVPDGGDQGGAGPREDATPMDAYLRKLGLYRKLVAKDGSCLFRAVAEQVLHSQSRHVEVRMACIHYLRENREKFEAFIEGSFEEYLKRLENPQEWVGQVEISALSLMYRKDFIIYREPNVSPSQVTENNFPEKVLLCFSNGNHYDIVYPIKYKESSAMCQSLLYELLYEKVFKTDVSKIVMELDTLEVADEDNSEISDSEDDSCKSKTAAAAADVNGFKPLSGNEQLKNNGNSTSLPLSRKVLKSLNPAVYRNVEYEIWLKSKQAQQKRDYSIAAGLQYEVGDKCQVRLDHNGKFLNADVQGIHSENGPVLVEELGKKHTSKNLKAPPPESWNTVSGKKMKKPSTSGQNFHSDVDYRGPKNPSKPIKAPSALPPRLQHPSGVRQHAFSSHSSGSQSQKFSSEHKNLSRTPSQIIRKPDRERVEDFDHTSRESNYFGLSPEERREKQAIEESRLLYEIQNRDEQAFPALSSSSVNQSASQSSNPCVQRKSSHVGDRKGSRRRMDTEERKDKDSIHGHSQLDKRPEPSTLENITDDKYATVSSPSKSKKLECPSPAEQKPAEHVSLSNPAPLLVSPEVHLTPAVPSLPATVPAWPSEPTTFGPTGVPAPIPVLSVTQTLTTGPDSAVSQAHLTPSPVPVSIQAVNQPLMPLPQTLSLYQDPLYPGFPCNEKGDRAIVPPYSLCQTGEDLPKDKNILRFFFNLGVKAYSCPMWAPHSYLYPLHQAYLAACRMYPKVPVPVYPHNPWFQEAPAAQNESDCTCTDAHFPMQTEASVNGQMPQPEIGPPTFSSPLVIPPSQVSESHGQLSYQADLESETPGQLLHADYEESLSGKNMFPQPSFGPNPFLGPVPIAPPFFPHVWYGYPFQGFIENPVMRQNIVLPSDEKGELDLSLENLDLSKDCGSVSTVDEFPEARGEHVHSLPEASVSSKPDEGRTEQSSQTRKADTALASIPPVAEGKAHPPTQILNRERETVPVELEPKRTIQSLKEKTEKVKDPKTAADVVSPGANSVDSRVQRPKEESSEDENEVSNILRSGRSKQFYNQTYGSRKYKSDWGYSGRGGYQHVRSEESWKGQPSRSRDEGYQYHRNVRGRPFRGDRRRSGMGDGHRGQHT
Summary of the method: as §1

OTUD5 = molecular target: T5, OTUD5 (UniProt Q96G74)
T5 sequence (whole entry): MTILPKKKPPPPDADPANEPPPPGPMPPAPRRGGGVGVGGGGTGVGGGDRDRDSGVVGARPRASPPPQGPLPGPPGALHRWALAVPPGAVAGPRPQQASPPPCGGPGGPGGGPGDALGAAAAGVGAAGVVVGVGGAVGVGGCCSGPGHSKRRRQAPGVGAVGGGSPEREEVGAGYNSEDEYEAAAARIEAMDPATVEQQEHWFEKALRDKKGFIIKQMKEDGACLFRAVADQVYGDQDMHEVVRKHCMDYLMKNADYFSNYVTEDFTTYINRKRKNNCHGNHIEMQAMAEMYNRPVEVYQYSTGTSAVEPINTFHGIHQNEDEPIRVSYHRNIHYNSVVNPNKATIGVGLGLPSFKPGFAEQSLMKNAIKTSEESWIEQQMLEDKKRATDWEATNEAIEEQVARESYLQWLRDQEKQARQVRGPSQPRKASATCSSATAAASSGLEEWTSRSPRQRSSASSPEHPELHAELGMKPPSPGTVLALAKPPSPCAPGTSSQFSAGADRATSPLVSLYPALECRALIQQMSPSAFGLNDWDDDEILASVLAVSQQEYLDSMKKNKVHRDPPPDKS
Summary of the method: as §1

ATXN3, sequence (P54252 whole entry): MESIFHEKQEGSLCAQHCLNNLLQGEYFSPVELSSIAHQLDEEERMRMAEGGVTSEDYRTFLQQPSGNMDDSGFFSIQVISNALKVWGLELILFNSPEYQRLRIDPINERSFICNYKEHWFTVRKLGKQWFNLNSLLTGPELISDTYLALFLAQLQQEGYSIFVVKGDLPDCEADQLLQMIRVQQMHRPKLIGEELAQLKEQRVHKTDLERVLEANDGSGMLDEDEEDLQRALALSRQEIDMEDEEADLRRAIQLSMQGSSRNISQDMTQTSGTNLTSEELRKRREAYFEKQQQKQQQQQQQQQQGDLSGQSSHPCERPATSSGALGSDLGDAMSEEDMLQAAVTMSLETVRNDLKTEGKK
EIF3F, sequence (O00303 whole entry): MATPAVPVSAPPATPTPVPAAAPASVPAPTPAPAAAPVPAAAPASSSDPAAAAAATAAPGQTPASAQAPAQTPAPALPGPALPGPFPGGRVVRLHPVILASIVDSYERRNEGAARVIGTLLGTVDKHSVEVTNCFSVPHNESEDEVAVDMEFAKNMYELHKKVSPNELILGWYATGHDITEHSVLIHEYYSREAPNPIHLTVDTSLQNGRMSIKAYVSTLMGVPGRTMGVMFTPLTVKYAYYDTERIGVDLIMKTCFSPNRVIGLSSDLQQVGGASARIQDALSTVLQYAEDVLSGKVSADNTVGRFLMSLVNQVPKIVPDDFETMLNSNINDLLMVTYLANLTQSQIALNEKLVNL
EIF3H, sequence (O15372 whole entry): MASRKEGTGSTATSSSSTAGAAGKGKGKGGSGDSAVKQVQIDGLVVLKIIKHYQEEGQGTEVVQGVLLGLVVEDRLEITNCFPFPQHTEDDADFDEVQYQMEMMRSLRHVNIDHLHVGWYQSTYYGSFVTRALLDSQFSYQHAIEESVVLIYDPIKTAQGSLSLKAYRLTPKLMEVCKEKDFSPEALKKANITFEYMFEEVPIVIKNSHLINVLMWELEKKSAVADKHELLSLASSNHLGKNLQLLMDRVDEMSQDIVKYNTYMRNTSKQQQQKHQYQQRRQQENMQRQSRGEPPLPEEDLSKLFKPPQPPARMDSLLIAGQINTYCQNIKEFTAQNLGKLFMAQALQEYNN
OTUB1, sequence (Q96FW1 whole entry): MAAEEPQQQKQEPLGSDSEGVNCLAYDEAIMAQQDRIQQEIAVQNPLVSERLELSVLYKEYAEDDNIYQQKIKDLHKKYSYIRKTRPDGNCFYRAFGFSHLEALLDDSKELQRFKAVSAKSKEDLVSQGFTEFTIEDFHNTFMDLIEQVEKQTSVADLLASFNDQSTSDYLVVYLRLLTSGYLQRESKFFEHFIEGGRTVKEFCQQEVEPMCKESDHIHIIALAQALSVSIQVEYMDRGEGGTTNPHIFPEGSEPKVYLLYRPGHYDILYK

## CS(=O)(=O)c1ccc(CNC(=O)CCl)cc1
ALG13
  log2 ratio of Biotin-Ahx-Ub-VS probe labelling: -0.0665
ATXN3
  log2 ratio of Biotin-Ahx-Ub-VS probe labelling: -0.381
BAP1
  log2 ratio of Biotin-Ahx-Ub-VS probe labelling: -3.17 (active)
EIF3F
  log2 ratio of Biotin-Ahx-Ub-VS probe labelling: -0.177
EIF3H
  log2 ratio of Biotin-Ahx-Ub-VS probe labelling: -0.0369
FAM105A
  log2 ratio of Biotin-Ahx-Ub-VS probe labelling: -0.0581
OTUB1
  log2 ratio of Biotin-Ahx-Ub-VS probe labelling: -0.0582
OTUD4
  log2 ratio of Biotin-Ahx-Ub-VS probe labelling: -0.317
OTUD5
  log2 ratio of Biotin-Ahx-Ub-VS probe labelling: -0.368
